Compounds without any hit were thinned out: in the full panel of roughly 83,000, 20% have a hit.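 In brief: 96-well plates, 48 h treatment, single concentration, percent growth endpoint.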 Activity calls are given as the source filed them. Rule for the calls: active = growth percent below 10; inactive = the rest.
Key:
Experiment in all cases: NCI-60 one-dose screen, 48 h (100 = growth as untreated, 0 = no growth, -100 = all killed)
SR leukemia = settings: 10 µM
RPMI-8226 leukemia = settings: 10 µM
OVCAR-8 ovarian = settings: 10 µM
OVCAR-5 ovarian = settings: 10 µM
OVCAR-4 ovarian = settings: 10 µM
SK-OV-3 ovarian = settings: 10 µM
OVCAR-3 ovarian = settings: 10 µM
HS 578T breast = settings: 10 µM
NCI/ADR-RES ovarian = settings: 10 µM
T-47D breast = settings: 10 µM
BT-549 breast = settings: 10 µM
MDA-MB-435 melanoma = settings: 10 µM
SW-620 colon = settings: 10 µM
MCF7 breast = settings: 10 µM unless noted
HCT-116 colon = settings: 10 µM
HCC-2998 colon = settings: 10 µM
KM12 colon = settings: 10 µM
IGROV1 ovarian = settings: 10 µM

Measured: growth

c1ncc2[nH]cnc2n1
inactive: SR leukemia 100% | RPMI-8226 leukemia 91.9% | OVCAR-8 ovarian 95.6% | OVCAR-5 ovarian 96.7% | OVCAR-4 ovarian 110% | SK-OV-3 ovarian 90.8% | OVCAR-3 ovarian 110% | HS 578T breast 114% | NCI/ADR-RES ovarian 104% | T-47D breast 94.5% | BT-549 breast 106% | MDA-MB-435 melanoma 108% | SW-620 colon 96.7% | MCF7 breast 93.5% | HCT-116 colon 92.4% | HCC-2998 colon 93.7% | KM12 colon 105%

CCOC(=O)C(CCC(C)C)C(=O)OCC
inactive: SR leukemia 79.7% | RPMI-8226 leukemia 98.8% | OVCAR-8 ovarian 95.6% | OVCAR-5 ovarian 107% | OVCAR-4 ovarian 107% | SK-OV-3 ovarian 106% | HS 578T breast 115% | NCI/ADR-RES ovarian 108% | T-47D breast 100% | BT-549 breast 104% | MDA-MB-435 melanoma 102% | SW-620 colon 102% | MCF7 breast 97.5% | HCT-116 colon 108% | HCC-2998 colon 101% | KM12 colon 104%

O=S(=O)(O)C(Nc1ccccc1)c1ccccc1 (configuration not stated)
inactive: SR leukemia 98.9% | RPMI-8226 leukemia 100% | OVCAR-8 ovarian 104% | OVCAR-5 ovarian 92.4% | OVCAR-4 ovarian 102% | SK-OV-3 ovarian 97% | OVCAR-3 ovarian 107% | HS 578T breast 93.2% | NCI/ADR-RES ovarian 96.9% | T-47D breast 93.7% | MDA-MB-435 melanoma 104% | SW-620 colon 102% | MCF7 breast 98.5% | HCT-116 colon 103%

COC(=O)c1ccccc1N(C)C
inactive: SR leukemia 78.2% | RPMI-8226 leukemia 100% | OVCAR-8 ovarian 105% | OVCAR-5 ovarian 114% | OVCAR-4 ovarian 101% | SK-OV-3 ovarian 95.7% | OVCAR-3 ovarian 106% | HS 578T breast 105% | NCI/ADR-RES ovarian 101% | T-47D breast 93.5% | BT-549 breast 103% | MDA-MB-435 melanoma 108% | SW-620 colon 107% | MCF7 breast 97.1% | HCT-116 colon 98.4% | HCC-2998 colon 113% | KM12 colon 107%

O=c1c2ccccc2c(Br)c(Br)c2ccccc12
inactive: SR leukemia 64.4% | RPMI-8226 leukemia 88.5% | OVCAR-8 ovarian 96.6% | OVCAR-5 ovarian 113% | OVCAR-4 ovarian 82.1% | SK-OV-3 ovarian 109% | OVCAR-3 ovarian 108% | HS 578T breast 107% | NCI/ADR-RES ovarian 60.5% | T-47D breast 53.5% | BT-549 breast 82.4% | MDA-MB-435 melanoma 77.6% | SW-620 colon 29.8% | MCF7 breast 101% | HCT-116 colon 17.8% | HCC-2998 colon 103% | KM12 colon 105%

O=C1C=CC2=C3c4cc(O)c(O)cc4CC3(O)COC2=C1O (configuration not stated)
inactive: SR leukemia 109% | RPMI-8226 leukemia 90% | OVCAR-8 ovarian 97.2% | OVCAR-5 ovarian 104% | OVCAR-4 ovarian 110% | SK-OV-3 ovarian 113% | OVCAR-3 ovarian 123% | HS 578T breast 115% | NCI/ADR-RES ovarian 101% | T-47D breast 113% | MDA-MB-435 melanoma 111% | SW-620 colon 101% | MCF7 breast 98.1% | HCT-116 colon 99% | KM12 colon 114%
active: HCC-2998 colon -35.6%

CC1(C)/C(=C\CO)C2CCC1C2 (configuration not stated)
inactive: SR leukemia 97.8% | RPMI-8226 leukemia 91.6% | OVCAR-8 ovarian 114% | OVCAR-5 ovarian 105% | OVCAR-4 ovarian 111% | SK-OV-3 ovarian 99.8% | OVCAR-3 ovarian 119% | HS 578T breast 101% | NCI/ADR-RES ovarian 105% | T-47D breast 101% | BT-549 breast 102% | MDA-MB-435 melanoma 123% | SW-620 colon 106% | MCF7 breast 104% | HCT-116 colon 96.8% | HCC-2998 colon 104% | KM12 colon 114%

Cc1cc(N2CCC(N3CCCC3)CC2)nc(/N=C(\N)Nc2ccc(Cl)c(Cl)c2)n1
active: SR leukemia -54.3% | RPMI-8226 leukemia -36.7% | OVCAR-8 ovarian -9.16% | OVCAR-4 ovarian -13.2% | HS 578T breast -25.8% | MDA-MB-435 melanoma -98.6% | SW-620 colon -56% | MCF7 breast -44.7% | HCT-116 colon -93.3% | HCC-2998 colon -82.2% | KM12 colon 9.92%
inactive: OVCAR-5 ovarian 19% | IGROV1 ovarian 12.3% | OVCAR-3 ovarian 69.7% | NCI/ADR-RES ovarian 30.3% | T-47D breast 106%

COc1cc(C2NC(=O)C(C#N)=C(Nc3cccc(C)c3)S2)ccc1O (configuration not stated)
inactive: SR leukemia 107% | RPMI-8226 leukemia 81.4% | OVCAR-8 ovarian 105% | OVCAR-5 ovarian 111% | OVCAR-4 ovarian 102% | SK-OV-3 ovarian 103% | OVCAR-3 ovarian 106% | HS 578T breast 96.5% | NCI/ADR-RES ovarian 110% | T-47D breast 93.5% | BT-549 breast 101% | MDA-MB-435 melanoma 104% | SW-620 colon 104% | MCF7 breast 92.9% | HCT-116 colon 103% | HCC-2998 colon 106% | KM12 colon 104%

CCN=c1cc2sc3cc(NCC)c(C)cc3nc-2cc1C
active: RPMI-8226 leukemia 2.43% | OVCAR-8 ovarian -16.3% | T-47D breast -1.96% | MDA-MB-435 melanoma -35.1% | SW-620 colon 0.622% | MCF7 breast -11.5% | HCT-116 colon 7.17% | KM12 colon -1.68%
inactive: SR leukemia 13.4% | OVCAR-5 ovarian 27.5% | OVCAR-4 ovarian 17.2% | SK-OV-3 ovarian 16.1% | HS 578T breast 50.8% | NCI/ADR-RES ovarian 19.9% | BT-549 breast 36.4%
